In all, about 91,000 compounds went through this assay and about 310 (0.34%) were called active. No stated cut-off is given here; in the data, active means inhibition above about 80%; inactive means the rest. Many of the other results were omitted from the sample, so actives are more common in it than they were.
biological target: Bifunctional epoxide hydrolase 2 (Homo sapiens) (UniProt P34913); experiment: soluble epoxide hydrolase inhibitors, primary screen, biochemical, human sEH (AID 707); conditions: recombinant human sEH enzymatic activity assay; at 2 µM; active compounds read high
Sequence (P34913 whole entry, looked up): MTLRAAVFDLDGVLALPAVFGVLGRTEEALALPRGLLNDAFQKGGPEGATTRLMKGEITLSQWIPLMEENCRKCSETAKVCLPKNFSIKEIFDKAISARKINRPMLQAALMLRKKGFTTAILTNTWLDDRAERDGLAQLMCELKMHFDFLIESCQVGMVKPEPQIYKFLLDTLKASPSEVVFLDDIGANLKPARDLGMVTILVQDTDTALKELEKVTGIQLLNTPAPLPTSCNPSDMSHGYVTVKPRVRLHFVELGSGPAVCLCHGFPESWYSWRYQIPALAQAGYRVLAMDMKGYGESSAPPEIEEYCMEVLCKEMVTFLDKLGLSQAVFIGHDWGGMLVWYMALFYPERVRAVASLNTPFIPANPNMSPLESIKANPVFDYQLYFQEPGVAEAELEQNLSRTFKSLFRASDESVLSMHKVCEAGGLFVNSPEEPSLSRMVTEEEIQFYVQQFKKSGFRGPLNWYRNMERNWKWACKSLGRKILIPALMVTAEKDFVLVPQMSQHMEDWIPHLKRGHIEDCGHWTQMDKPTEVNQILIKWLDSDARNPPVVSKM

Row | Compound | inhibition
1 | CC(Oc1ccc(Cl)cc1Cl)C(=O)/C=C/N(C)C (stereo not given) | 15.1% (inactive)
2 | O=C(/C=C/c1cc2c(cc1Br)OCO2)NCc1ccc(Cl)cc1 | 85.9% (active)
3 | COc1cnc(SCc2ccc(Cl)c(Cl)c2)nc1Cl | -5.2% (inactive)
4 | COc1ccccc1NC(=O)[C@H](COCc1ccccc1)NC(=O)OC(C)(C)C | -8.8% (inactive)
5 | CCOC(=O)COc1cc(OCC(=O)OCC)c2c(=O)cc(-c3ccccc3)oc2c1 | -14.8% (inactive)
6 | O=C(/C=C/c1ccc(Cl)cc1Cl)NCc1ccco1 | 19.3% (inactive)
7 | CNS(=O)(=O)c1cnccc1N1CCN(c2cccc(C)c2)CC1 | 13.4% (inactive)
8 | CS(=O)(=O)N(CC(=O)Nc1ccc(F)cc1F)c1cccc([N+](=O)[O-])c1 | 1.3% (inactive)
9 | CONC(=O)c1cc(OCC(F)(F)F)ccc1OCC(F)(F)F | 6% (inactive)
10 | COc1ccc(/C=C(/NC(=O)c2ccc(C)cc2)c2nc3ccccc3[nH]2)cc1OC | 1.8% (inactive)
11 | CCCC(=O)NC(Nc1ccccc1OC)C(Cl)(Cl)Cl (stereo not given) | 6.5% (inactive)
12 | c1ccc2c(CSCc3nc4ccccc4[nH]3)cccc2c1 | 10.5% (inactive)
13 | CCc1c(C)nc2ncnn2c1N1CCC(C(=O)NCc2ccc3c(c2)OCO3)CC1 | 83.3% (active)
14 | C=CCn1c(-c2ccc(Cl)cc2)ccc(C#N)c1=O | -0.8% (inactive)
15 | Cc1ccc(-n2c(C)cc(/C=C(\C#N)C(=O)NCC3CCCO3)c2C)cc1 (stereo not given) | 10.8% (inactive)
16 | CCN(CC)CCNc1ccc(Cl)cc1[N+](=O)[O-] | 6.5% (inactive)
17 | Cc1ccc(NC(=S)N/N=C2/CCCc3c(C)cc(C)cc32)cc1 | -9.1% (inactive)
18 | N/C(=N\OC(=O)c1cc(-c2ccccc2)nc2ccccc12)c1ccncc1 | -2% (inactive)
19 | CC(C)NC(=O)NC(=O)COC(=O)c1ccc(NC(=O)CC#N)cc1 | -6% (inactive)
20 | CCCCNC(=O)CSc1nnc(-c2ccco2)n1C | -1.7% (inactive)
21 | O=c1cc(N2CCN(Cc3ccccc3)CC2)c(-c2ccccc2)n[nH]1 | 5.8% (inactive)
22 | O=C(CNC(=O)OCc1ccccc1)Oc1cc2oc(=O)cc(-c3ccccc3)c2cc1Cl | -5.2% (inactive)
23 | CN(C)c1ccc(NC(=S)N(CCc2ccccc2)C2CC(=O)N(c3c(Cl)cccc3Cl)C2=O)cc1 (stereo not given) | 7.8% (inactive)
24 | Cc1c(Br)c([N+](=O)[O-])nn1C(C)C(=O)Nc1nccs1 (stereo not given) | -4.7% (inactive)
25 | Cc1[nH]n(-c2ccccc2)c(=O)c1CCOC(=O)c1ccc(C(F)(F)F)cc1 | 7.1% (inactive)
26 | Cc1ccc(-c2nc3ccccc3[nH]2)cc1NC(=O)c1sc2ccccc2c1Cl | 10.9% (inactive)
27 | C/C(=N/NC(=O)c1ccc(NC(=O)c2ccc(F)cc2)cc1)c1ccccc1 | -3.4% (inactive)
28 | CC(=O)N(C)c1ccc(NC(=O)C(F)(F)F)cc1 | 3.7% (inactive)

Row | Compound | inhibition
29 | O=Cc1c(N2CCN(c3cccc(Cl)c3)CC2)nc2ccccn2c1=O | 1.4% (inactive)
30 | CCOC(=O)c1ccc(NC(=O)CSc2nnc(COc3ccccc3OC)n2C)cc1 | 9.6% (inactive)
31 | COc1cc(C(=O)N2CCN(C/C=C/c3ccccc3)CC2)cc(OC)c1C | -12.7% (inactive)
32 | O=C(Cc1ccc2c(c1)CCCC2)Nc1ccccc1Cl | 7.7% (inactive)
33 | COc1ccccc1CSc1nc2ccccc2[nH]1 | -2.6% (inactive)
34 | Cc1ccc(-n2nc(N)c3c(=O)oc(N(C)C)nc32)cc1 | 10.2% (inactive)
35 | O=C(ON=C1CCN(S(=O)(=O)c2ccccc2)CC1)c1ccc(Cl)cc1 | 2.3% (inactive)
36 | CCNC(=S)Nc1cccc(Cl)c1C | -0.5% (inactive)
37 | C=CCOC(=O)C1=C(C)NC(C)=C(C(=O)OCC=C)C1c1cccs1 | -5.1% (inactive)
38 | O=C(COC(=O)c1ccccc1NC(=O)c1ccco1)Nc1ccc2c(c1)OC(F)(F)O2 | 28.3% (inactive)
39 | CCCCn1c(=S)[nH]c2cc(S(=O)(=O)N3CCCCC3)ccc21 | 6.5% (inactive)
40 | CSCc1cc(N2CCOCC2)nc(SCc2ccc(Cl)cc2Cl)n1 | -22.1% (inactive)
41 | CC(=O)Nc1ccccc1C(=O)C(=O)Nc1ccc(F)cc1 | -20.5% (inactive)
42 | COc1ccc(C(=O)N2CCc3cc(OC)c(OC)cc3C2c2cccc([N+](=O)[O-])c2)cc1 (stereo not given) | 0.6% (inactive)
43 | COCCCn1c(SCc2cccc(OC)c2)nc2cc(OC)c(OC)cc2c1=N | 7.8% (inactive)
44 | CC(CC(=O)Nc1cc(C(F)(F)F)ccc1Cl)c1ccccc1 (stereo not given) | 49.5% (inactive)
45 | N#Cc1ccc(-c2ccc(Cl)cc2)nc1Oc1ccc(F)cc1 | 7.8% (inactive)
46 | O=C(Nc1ccc(-n2ccnc2P(=O)(O)c2ccccc2)cc1)c1ccccc1Br | -9.1% (inactive)
47 | Cc1nc(Cl)c2oc3ccccc3c2n1 | 0.8% (inactive)
48 | COc1ccc(/C=C2\CCCC3C2=NN(C(=O)c2scnc2C)C3c2ccc(OC)cc2)cc1 (stereo not given) | -10.6% (inactive)
49 | Cc1ccc(-c2csc(N(Cc3ccco3)C(=O)c3cccs3)n2)cc1 | -9.9% (inactive)
50 | COc1cccc(-c2nnc(SCCOc3ccc4c(C)cc(=O)oc4c3)o2)c1 | 12.2% (inactive)
51 | CCOC(=O)Nc1ccc(S(=O)(=O)N(C)C(C)C)cc1 | 1.6% (inactive)
52 | Cc1ccc2nc(SCc3nnc(-c4ccccc4[N+](=O)[O-])o3)c(C#N)cc2c1 | 0.2% (inactive)
53 | COc1ccc(OCC(=O)NN2Cc3ccccc3C2=N)cc1 | 4.7% (inactive)
54 | C=CCNc1nc(N)c(C(=C(C#N)C#N)c2ccccc2)s1 | 4.9% (inactive)
55 | Cc1nnsc1S(=O)(=O)Cc1ccccc1Cl | 4.8% (inactive)
